Hits are enriched below; roughly 20% of the tested compounds scored in any of these assays.
Pf growth 48h – Primary qHTS for delayed death inhibitors of the malarial parasite plastid, 48 hour incubation | P. falciparum luciferase growth in erythrocytes, 48 h | Potency, µM (highest dose often 28.7 µM), actives largely listed as inhibitors | 310,000 compounds, 5.9% hits
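A one-generation exposure of luciferase-tagged malaria parasites in RPMI 1640/Albumax erythrocyte culture, 37 C and 5% CO2. Inhibition is inferred from decreased luminescence after adding detection reagent.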
HCMV inh – qHTS Assay for inhibitors of the human cytomegalovirus (HCMV); activity change, negative = inhibition, % at 57.5 µM; HFF cells, HCMV-luciferase reporter, 72 h; stronger effect = lower value; 410,000 compounds, 4.5% hits; AID 1259415, 2018; in the data active = activity change below about -60%; inconclusive = no clear call, values can overlap the other calls; inactive = above about -39%
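Cell-based, HFFs, 1000 cells/well, 16 h 37C; cpds in DMSO + HCMV-luc, MOI 1 PFU/cell; 72 h 37C; OneGlo luminescence after 5 min RT; norm. to buffer vs Salinomycin 10uM.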
Shiga toxin inh – A qHTS for Small Molecule Inhibitors of Shiga Toxin. Vero cells, Shiga toxin protein synthesis inhibition reporter. inhibition, % at 38.7 µM. 290,000 compounds, 9.2% hits. AID 2315, 2010; in the data active = inhibition mostly above about 28%, no sharp cut-off; inactive = mostly below about 43%
CHX counter – Cycloheximide Counterscreen for Small Molecule Inhibitors of Shiga Toxin. cell reporter, cycloheximide protein synthesis inhibition counterscreen. max response, %. 300,000 compounds, 12% hits. AID 2314, 2010; in the data active = max response mostly above about 13%, no sharp cut-off; inactive = mostly below about 14%; also: read at 38.3 µM for the half of the compounds with a filed dose
Pf growth 96h – Primary qHTS for delayed death inhibitors of the malarial parasite plastid, 96 hour incubation; 320,000 compounds, 6.9% hits; Potency, µM (doses to about 28.7 µM), usual class: inhibitors; P. falciparum luciferase reporter growth, 96 h
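96 h incubation, 37 C, 5% CO2, of luciferase-reporter P. falciparum-infected RBCs (2% hematocrit, 0.05% parasitemia final) with test compounds; endpoint luminescence.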
Of the large screens only hits and unclear results are named; the others gave an inactive call. Unless noted, calls follow the shape of the dose curve; as a rule, active = well fitted inhibition curve with a large enough effect; inconclusive = small, poorly fitted or top-dose-only effect, or another doubt; inactive = no such curve, though single readings can be large or run the other way.

O=c1[nH]c(=S)[nH]c2c1C(c1ccc(F)cc1)OC(CCC(F)(F)F)C2 (stereo not given)	none (no result: Pf growth 48h, Shiga toxin inh, CHX counter, Pf growth 96h)
COc1ccc(S(=O)(=O)N(CC(=O)NCc2ccco2)c2ccc(C)cc2)cc1OC	none
COc1ccc(CCC(=O)Nc2ccc(Br)cn2)cc1	CHX counter 38 (no result: Pf growth 96h)
CCOC(=O)c1c(NCCN(C)C)c2ccccc2[nH]c1=O	none
CC(C)Cc1cc(C(=O)NCc2ccco2)no1	Shiga toxin inh 52, CHX counter 32, Pf growth 96h inconclusive
CCC(NC(=O)CC[C@H]1O[C@@H](n2cc(C)c(=O)[nH]c2=O)C[C@@H]1O)c1ccccc1 (stereo not given in full)	none (no result: Pf growth 48h, Shiga toxin inh, CHX counter, Pf growth 96h)
Cc1[nH]c(=O)[nH]c(=O)c1/C=N/NC(=O)CCCCCNC(=O)OC(C)(C)C	Pf growth 96h inconclusive
C=C(C)c1cccc(C(C)(C)NC(=O)Nc2ccc(Cl)cn2)c1	Pf growth 96h inconclusive
CCOC(=O)C1=C(O)C(Nc2nccs2)(C(F)(F)F)N=C1C (stereo not given)	Pf growth 96h inconclusive
O=C(Nc1ccon1)c1ccccc1Cl	none (no result: Pf growth 96h)
CCc1nc(SCC(=O)NNC(=O)C(C)C)c2ccccc2n1	Pf growth 48h inconclusive, Pf growth 96h 12µM
Cc1ccc(-c2nsc(SCC(=O)Nc3ccc4c(c3)OCO4)n2)cc1	Shiga toxin inh 23.8, CHX counter 18.2
COc1ccc(NS(=O)(=O)c2c(C)nc3scc(C)n3c2=O)cc1	none (no result: Pf growth 48h, Shiga toxin inh, CHX counter, Pf growth 96h)
CCc1ccccc1N1C(=O)C(Cl)=C(N2CCOCC2)C1=O	Pf growth 96h 1.5µM (no result: Shiga toxin inh)
CCc1ccc(OCC(=O)Nc2cc3oc4ccccc4c3cc2OC)c(Br)c1	none (no result: Pf growth 48h, Shiga toxin inh, CHX counter, Pf growth 96h)
COc1ccc(F)cc1S(=O)(=O)NCCc1csc2nc(-c3cccc(C)c3)nn12	none (no result: Pf growth 48h, Shiga toxin inh, CHX counter, Pf growth 96h)
O=C(NCCN1CCCC1)C1CC(=O)N(C2CCCCC2)C1 (stereo not given)	HCMV inh inconclusive, Pf growth 96h 13µM
CCOC(=O)N1CCc2c(sc3c2c(=O)n(-c2ccc(Cl)cc2)c(=O)n3Cc2cccc(OC)c2)C1	none (no result: Pf growth 48h, Shiga toxin inh, CHX counter, Pf growth 96h)
CC1(C)CC(=O)c2cnc(NCC3CCCO3)nc2C1 (stereo not given)	none (no result: Pf growth 96h)
CN1CCN(c2ncnc3c2cnn3-c2ccc(Cl)cc2)CC1	Shiga toxin inh 66, CHX counter 42 (no result: Pf growth 48h)
O=C(CCCNS(=O)(=O)c1cccs1)N1CCN(c2ccc(F)cc2)CC1	none
CCN(CC)C(=O)C1CCCN(C(=O)c2ccc3nc(-c4cccc(OC)c4)oc3c2)C1 (stereo not given)	none (no result: Pf growth 48h, Shiga toxin inh, CHX counter, Pf growth 96h)
Cc1nn(-c2ccccc2)c(C)c1C(=O)NCCc1ccccc1	Shiga toxin inh 74.3, CHX counter 33.3
Fc1cc(F)c(C2SCCN2C(=S)Nc2cccc(C(F)(F)F)c2)c(F)c1 (stereo not given)	Pf growth 48h inconclusive, Pf growth 96h 2.9µM
CCC(C)(C)n1nnnc1C(c1ccc(C)cc1)N1CCN(C(=O)c2ccco2)CC1 (stereo not given)	Pf growth 48h inconclusive
CC(C)OCCCn1c(=N)c(C(N)=S)cc2c(=O)n3ccccc3nc21	Pf growth 96h 13.1µM (no result: Pf growth 48h)
CCOC(=O)c1ccc(NC(=O)CC2SCCNC2=O)cc1 (stereo not given)	Shiga toxin inh 96.4, CHX counter 38.3
CC1(C)Cc2c(sc(NC(=O)COc3ccc(Cl)cc3Cl)c2C(N)=O)C(C)(C)N1	Pf growth 48h 10µM, Pf growth 96h inconclusive
COc1ccccc1NC(=O)c1sc2ncn(Cc3cccc(C)c3)c(=O)c2c1C	HCMV inh -102
N/C(CCS(=O)(=O)c1ccc(Cl)cc1)=N\OC(=O)c1ccc(Cl)cc1	Pf growth 48h inconclusive, Pf growth 96h inconclusive
COC(=O)c1sc2nc(CN3CCOCC3)nc(N3CCOCC3)c2c1C	Pf growth 48h 10µM
Cc1ccc(OC(=O)C2CCN(C(=O)c3ccccc3C)CC2)c(Br)c1	none (no result: Shiga toxin inh, CHX counter)
O=C1NC(=Nc2cccnc2)S/C1=C/c1ccc(F)cc1	none
CC(NC(=O)CN(c1ccc(Cl)cc1)S(C)(=O)=O)c1ccccc1 (stereo not given)	Pf growth 96h inconclusive
C/C(=N\Nc1nncc2ccccc12)c1ccc(O)cc1	Shiga toxin inh 53.9, CHX counter 28.0
COc1ccc(N(C)C(=O)Cc2c(C(=O)O)[nH]c3ccccc23)cc1	none
CN(C(=O)CSc1nnc(-c2ccco2)o1)C1CCCCC1	none
CCn1c(=O)cc(OCC(=O)N2CCN(c3ccc(C(C)=O)cc3)CC2)c2ccccc21	none (no result: Pf growth 48h, Shiga toxin inh, CHX counter, Pf growth 96h)
CCOC(=O)Cn1c(=O)oc2cc(S(=O)(=O)N3CCN(c4cccc(C)c4)C(C)C3)ccc21 (stereo not given)	none (no result: Pf growth 48h, Shiga toxin inh, CHX counter, Pf growth 96h)
COc1ccc(NC(=O)c2cccc(NC(=O)C(C)C)c2)c([N+](=O)[O-])c1	Shiga toxin inh 22, CHX counter 22, Pf growth 96h inconclusive
C/C(=N\Nc1cccc(C(=O)O)c1)c1cc2ccccc2o1	Shiga toxin inh 198, CHX counter 71

Screening results deposited in PubChem BioAssay by National Center for Advancing Translational Sciences (NCATS).
